Source: PubChem BioAssay (NCATS)
Records with an inconclusive call do not appear. Where a call stands in place of a potency, no number is given. Active and inactive are the calls of the source. Unless noted, the call rests on the fitted dose curve; in most records, active means well fitted curve in the direction sought with a large enough effect; inconclusive means small, poorly fitted or top-dose-only effect, or another doubt; inactive means no such curve, though single readings can be large; an effect the other way counts as inactive or inconclusive.

Legend:
[1] = tested on: Zika virus NS2B-NS3 protease; assay: Primary screen GU AMC qHTS for Zika virus inhibitors (AID 1347154); further: nearly all actives have a fitted effect of over 70% in size
How it was run: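 Unlinked Zika NS2B hydrophilic domain–NS3 protease complex at 25 nM in 10 mM Tris-HCl pH 8.0, 0.01% Tween 20, with an AMC peptide substrate. Fluorescence change (340/450 nm) over 15 min at room temperature, normalized to controls, fitted to 4-parameter Hill.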

[2] = qHTS to identify inhibitors of the type 1 interferon - major histocompatibility complex class I in skeletal muscle: primary screen against the NCATS Mechanism Interrogation Plate v5.0 (MIPE) Libary (AID 1347411); further: nearly all actives have a fitted effect of over 65% in size
How it was run: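 Immortalized human myoblasts (C25cl48) with HiBit knocked into endogenous HLA-B*08:01 were stimulated with 4 ng/ml IFN-beta and given compounds in 11-point 1:3 titration from 46 uM. After 24 h at 37 C, lytic HiBiT luminescence was read.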

[3] = Primary qHTS for small molecule stabilizers of the endoplasmic reticulum resident proteome: Secreted ER Calcium Modulated Protein (SERCaMP) assay (AID 1508630)
How it was run: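 GLuc-SERCaMP-expressing SH-SY5Y cells, pretreated 16 h with compound, are challenged with thapsigargin to empty ER calcium stores; after 4 h, coelenterazine is added directly to the medium and luminescence is imaged.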

[4] = target: Cytochrome P450 2D6 (Homo sapiens) (UniProt P10635); assay: Cytochrome P450 family 2 subfamily D member 6 (CYP2D6) small molecule antagonists: luciferase biochemical (cell-free) qHTS assay (AID 1645840; active means well fitted curve in the direction sought with a large enough effect in the repeat runs; an effect the other way counts as inactive or inconclusive; further: potency means the concentration at half of the fitted maximal effect; nearly all actives have a fitted effect of over 55% in size)
How it was run: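 P450-Glo luminescent screen: recombinant CYP2D6 enzyme–proluciferin substrate mix preincubated with compound 10 min at room temperature, then NADPH regeneration added for 1 h at room temperature. Detection reagent added for 20 min; luciferin light read as relative luminescence units.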

[5] = target: Cytochrome P450 2C9 (Homo sapiens) (UniProt P11712); assay: Cytochrome P450 family 2 subfamily C member 9 (CYP2C9) small molecule antagonists: luciferase biochemical (cell-free) qHTS assay (AID 1645842; active means well fitted curve in the direction sought with a large enough effect in the repeat runs; an effect the other way counts as inactive or inconclusive; further: potency means the concentration at half of the fitted maximal effect; nearly all actives have a fitted effect of over 55% in size)
How it was run: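 Luminescence, after 20 min with luciferin detection reagent, reflected CYP2C9 turnover during a 1 h NADPH-driven reaction at 37C. Enzyme-substrate mix contained 0.4% bovine serum albumin and was preincubated with compound 10 min at room temperature.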

[6] = target: Glutathione peroxidase 1 (Homo sapiens) (UniProt P07203); assay: Primary qHTS Assay for Inhibitors of Recombinant Selenoprotein Glutathione Peroxidase 1 (GPX1) (AID 1845191); further: nearly all actives have a fitted effect of over 65% in size
How it was run: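 GR-coupled assay: compounds preincubated 30 min at room temperature with GPX1, then reaction started with CHP; final 10 nM GPX1, 1 mM GSH, 0.5 mM CHP, 0.5 mM NADPH, 100 nM GR, 0.01% BSA, pH 7.5 Tris buffer. NADPH fluorescence (340/450 nm) read at 0 and 15 min.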

[7] = target: Phospholipid hydroperoxide glutathione peroxidase GPX4 (Homo sapiens) (UniProt P36969); assay: Primary qHTS Assay for Inhibitors of Recombinant Selenoprotein Glutathione Peroxidase 4 (GPX4) (AID 1845192); conditions: outcome: dose series up to 50 µM unless noted; further: series mostly up to about 50 µM; nearly all actives have a fitted effect of over 65% in size
How it was run: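 GR-coupled assay: recombinant GPX4 preincubated 30 min with compound at room temperature; final 200 nM GPX4, 1 mM GSH, 0.5 mM cumene hydroperoxide, 0.5 mM NADPH, 100 nM GR, 0.01% BSA, pH 7.5 Tris. NADPH fluorescence (340/450 nm) read at 0 and 15 min.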

[8] = qHTS drug screen for cell cycle checkpoint inhibitors in PARPi-resistant BRCA-mutant ovarian cancer cell lines. (AID 1963452; calls by dose curve); conditions: PEO1/OlaR viability, CellTiter-Glo luminescence, 96 h, stronger effect = lower value
How it was run: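 PEO1, PEO4 and PEO1/OlaR ovarian cancer cells, 600 per well, exposed 96 h at 37C to a dilution series. Viability read by CellTiter-Glo luminescence, normalized to DMSO and empty wells; activity summarized as Z-AUC.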

Sequence of Phospholipid hydroperoxide glutathione peroxidase GPX4 (Homo sapiens) (P36969 whole entry, looked up): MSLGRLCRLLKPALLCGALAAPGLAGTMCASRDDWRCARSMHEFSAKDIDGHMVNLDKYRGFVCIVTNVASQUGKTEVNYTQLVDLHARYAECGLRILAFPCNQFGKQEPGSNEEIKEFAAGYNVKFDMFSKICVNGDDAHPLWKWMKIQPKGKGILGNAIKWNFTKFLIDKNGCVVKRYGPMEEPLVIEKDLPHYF
Sequence of Glutathione peroxidase 1 (Homo sapiens) (P07203 whole entry, looked up): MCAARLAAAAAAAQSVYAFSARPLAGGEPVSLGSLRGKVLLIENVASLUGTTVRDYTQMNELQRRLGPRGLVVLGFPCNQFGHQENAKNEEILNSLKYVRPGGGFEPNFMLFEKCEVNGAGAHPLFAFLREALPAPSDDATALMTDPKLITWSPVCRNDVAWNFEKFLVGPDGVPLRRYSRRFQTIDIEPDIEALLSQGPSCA
Sequence of Cytochrome P450 2C9 (Homo sapiens) (P11712 whole entry, looked up): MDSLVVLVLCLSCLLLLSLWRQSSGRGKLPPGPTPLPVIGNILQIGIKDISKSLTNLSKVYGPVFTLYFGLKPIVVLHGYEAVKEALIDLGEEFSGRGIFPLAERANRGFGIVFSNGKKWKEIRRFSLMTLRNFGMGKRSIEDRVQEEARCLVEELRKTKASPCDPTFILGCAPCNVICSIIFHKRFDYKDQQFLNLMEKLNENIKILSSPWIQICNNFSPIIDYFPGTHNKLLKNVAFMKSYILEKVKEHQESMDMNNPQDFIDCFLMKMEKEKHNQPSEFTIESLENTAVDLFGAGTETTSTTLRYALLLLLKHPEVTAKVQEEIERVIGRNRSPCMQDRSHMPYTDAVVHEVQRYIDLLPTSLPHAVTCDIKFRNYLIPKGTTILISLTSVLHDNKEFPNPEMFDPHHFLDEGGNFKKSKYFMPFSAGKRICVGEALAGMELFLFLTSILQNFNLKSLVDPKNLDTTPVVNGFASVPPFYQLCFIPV
Sequence of Cytochrome P450 2D6 (Homo sapiens) (P10635 whole entry, looked up): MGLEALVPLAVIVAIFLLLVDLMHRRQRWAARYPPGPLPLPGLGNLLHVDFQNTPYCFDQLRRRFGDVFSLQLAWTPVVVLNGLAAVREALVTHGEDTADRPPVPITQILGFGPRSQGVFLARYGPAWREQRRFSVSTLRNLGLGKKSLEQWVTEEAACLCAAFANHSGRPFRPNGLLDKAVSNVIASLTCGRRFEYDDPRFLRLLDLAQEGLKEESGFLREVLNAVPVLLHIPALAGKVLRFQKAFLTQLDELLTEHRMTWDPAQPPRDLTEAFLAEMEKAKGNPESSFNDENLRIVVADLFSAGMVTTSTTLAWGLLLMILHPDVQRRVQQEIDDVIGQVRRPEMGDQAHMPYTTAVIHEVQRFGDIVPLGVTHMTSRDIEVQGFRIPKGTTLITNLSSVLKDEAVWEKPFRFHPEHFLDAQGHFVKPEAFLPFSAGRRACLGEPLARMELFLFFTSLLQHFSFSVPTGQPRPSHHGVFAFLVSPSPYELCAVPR

N#C/C(=C(/N)Sc1ccc(N)cc1)c1ccccc1C(F)(F)F
Potency [1]: inactive | Potency [2]: inactive | Potency [3]: inactive | Potency [4]: 16.9 µM (active) | Potency [5]: 9.52 µM (active) | Potency [6]: inactive | Potency [7]: inactive | Z-AUC [8]: -0.578 (inactive) | Z-AUC ([8]; measured here: PEO1 parental Z-AUC): -0.277 | Z-AUC ([8]; measured here: PEO4 Z-AUC): -0.614
